# Compound activity from PubChem BioAssay.
# The list is not random: actives were taken first. Their share in the collection is about 5.4%.
# ALOX15B inhib = inhibitors of human 15-lipoxygenase 2 (ALOX15B); Potency, µM (titrated, usually from 57.1 µM), hits mostly inhibitors; purified 15hLO-2, xylenol orange hydroperoxide absorbance; 0.56% of 110,000 active; also: nearly all actives have a fitted effect of over 60% in size
#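 Purified human 15hLO-2 (50 nM final) preincubated with compounds 15 min at room temperature in 25 mM Hepes pH 7.5, 0.01% Triton X-100, then 45 uM arachidonic acid added for 90 min; hydroperoxide detected via ferrous/xylenol orange, 573/405 nm absorbance ratio.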
# IMPase Li inh = membrane-permeable IMPase blocker, potentiated with lithium | Potency, µM (top dose mostly 59.4 µM), usual class: inhibitors | 0.35% of 210,000 active | CHO-M1 cells, IP1 TR-FRET (IP-One), carbachol + lithium;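 also: IP1 builds up when IMPase is blocked and the TR-FRET signal falls; nearly all actives have a fitted effect of over 50% in size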
#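 Steps: plate 2000 CHO-M1 cells per well and culture 16–30 h; add compound and lithium; incubate 30 min, 37C; add d2-IP1 tracer and Eu cryptate anti-IP1 antibody in lysis buffer; read after 10 min at room temperature.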
# IMPase inh = membrane-permeable compound that blocks inositol monophosphatase. P97697. CHO-M1 cells, IP1 accumulation, HTRF TR-FRET ratio. inhibition (IP1 accumulation), % at 46.1 µM. 120,000 tested, under 10 active. AID 901; active = well fitted curve in the direction sought with a large enough effect in the signal ratio, not every such curve was filed as active; inconclusive = small, poorly fitted or top-dose-only effect, or a change in a side signal; inactive = no such curve, though single readings can be large or run the other way; the % refers to the signal ratio;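 also: cells stimulated with carbachol in lithium chloride buffer; higher means more IMPase inhibition seen as more IP1 and lower FRET ratio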
# Target sequence (P97697 whole entry, looked up): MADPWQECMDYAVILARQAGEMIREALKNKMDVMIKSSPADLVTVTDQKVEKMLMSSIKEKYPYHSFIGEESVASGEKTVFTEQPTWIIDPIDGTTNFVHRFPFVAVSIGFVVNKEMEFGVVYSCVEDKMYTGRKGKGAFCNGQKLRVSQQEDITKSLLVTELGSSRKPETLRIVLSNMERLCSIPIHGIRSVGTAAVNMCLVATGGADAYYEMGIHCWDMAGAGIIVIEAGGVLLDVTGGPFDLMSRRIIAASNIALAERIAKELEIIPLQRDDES
#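 Elevated IP1 in lysates lowers TR-FRET signal (665/620 ratio and 620 channel reported). Cells were CHO-M1, given carbachol (50 uM as added) plus 50mM LiCl, pH 7.4, 30 min, 37C; compounds titrated up to 46 uM; AC50 by Hill equation.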
# PNC assembly inh = blocks assembly of the perinucleolar compartment. PC3M PTB-GFP, PNC prevalence imaging, 16 h; stronger effect = lower value. activity change (PNC), negative = inhibition, % at 10 µM. 3.1% of 140,000 active. AID 2417;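 active = readout at or below -70, meaning at least 70% loss of cells showing the perinucleolar compartment, a nuclear body marking cancer cells; inconclusive = readout between -30 and a set limit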
#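 Read-out is percentage of cells bearing a perinucleolar compartment, from automated 20x imaging of fixed, Hoechst-stained PC3M PTB-GFP cells. Cells were seeded 4 h, then exposed 16 h to compound (23 nl of library stock) in duplicate plates.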
# ALOX12 inhib = blocks human 12-lipoxygenase activity; 0.12% of 150,000 active; Potency, µM (titrated, usually from 57.1 µM), actives largely listed as inhibitors; P18054; AID 1452; purified 12-hLO, xylenol orange hydroperoxide absorbance; also: nearly all actives have a fitted effect of over 55% in size
#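 Xylenol orange chromogenic assay: hydroperoxide from 12hLO oxidises Fe(II), giving red-shifted Fe(III)-XO absorbance. Conditions: 150 nM enzyme, 40 uM arachidonic acid, 25 mM Hepes pH 7.0, 0.01% Triton X-100, 30 min, room temperature.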
# HPGD block = blocks human HPGD enzyme activity; P15428; purified HPGD, NADH fluorescence kinetic, PGE2 substrate; Potency, µM, most hits filed as inhibitors; 4.3% of 150,000 active; AID 894; active = well fitted inhibition curve with a large enough effect, not every such curve was filed as active; inconclusive = small, poorly fitted or top-dose-only effect, or another doubt; inactive = no such curve, though single readings can be large or run the other way
# Target sequence (P15428 whole entry, looked up): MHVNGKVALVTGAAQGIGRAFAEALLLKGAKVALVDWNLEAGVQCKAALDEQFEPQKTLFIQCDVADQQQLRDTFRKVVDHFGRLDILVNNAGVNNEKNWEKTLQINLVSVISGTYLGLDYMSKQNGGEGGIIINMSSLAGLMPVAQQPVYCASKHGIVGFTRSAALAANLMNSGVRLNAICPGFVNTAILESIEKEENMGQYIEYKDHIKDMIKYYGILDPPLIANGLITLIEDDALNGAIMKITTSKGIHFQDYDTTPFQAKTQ
#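 NADH formation kinetics: reaction with 30 uM PGE2 and 1 mM NAD+ (final), 20 nM enzyme, Tris-HCl pH 8 with Tween 20, after 15 min compound preincubation at room temperature. Fluorescence change, last versus first of five reads.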
# A number is an active result; 0 = inactive; ? = inconclusive; - = not tested or not shown; [ ] = dose if it differs, or a comment. Unless noted, calls follow the shape of the dose curve; as a rule, active = well fitted curve in the direction sought with a large enough effect; inconclusive = small, poorly fitted or top-dose-only effect, or another doubt; inactive = no such curve, though single readings can be large; an effect the other way counts as inactive or inconclusive.
SMILES,ALOX15B inhib,IMPase Li inh,IMPase inh,PNC assembly inh,ALOX12 inhib,HPGD block
Cc1ccsc1C(=O)OCC(=O)NCc1ccc2c(c1)OCO2,0,0,0,0,0,12.6µM
O=C(CCOc1ccccc1)Nc1cccc([N+](=O)[O-])c1,-,0,-,-,-,-
FC(F)(F)c1ccccc1Cl,0,0,-,-,0,0
N#Cc1c(-c2ccccc2Cl)cc(-c2ccccc2)[nH]c1=S,-,0,-,-,-,-
C=C(CO)C1Cc2c(ccc3c2OC2COc4cc(OC)c(OC)cc4C2C3=O)O1 (stereo not given),0,0,0,-,0,0
O=C(N/N=C/c1ccco1)c1cc(-c2cccc3ccccc23)n[nH]1,0,0,0,0,0,25.1µM
O=C(COc1ccccc1Cl)NC(=S)N1CCc2ccccc21,0,0,0,?,0,20µM
COc1cc(C(=O)Nc2nnc(CC(C)(C)C)s2)c([N+](=O)[O-])cc1OC,-,0,-,0,0,0
CCCCN(CC)C(=O)CSc1cc(=O)n(C)c2ccccc12,0,0,0,0,0,7.1µM
CC(C)C12CC[C@@]3(CC[C@H]4[C@@](C)(CCC[C@]4(C)C(=O)O)[C@@H]3C1)[C@@H](CN)C2,0[11.4 µM],0,-,-,0[11.4 µM],0
COC(=O)[C@@]1(Cc2ccccc2-c2ccco2)C=C[C@H](C)[C@@H](c2ccccc2)N1C(=O)C(F)(F)F,-,0,-,-,-,0
CN(C)c1nc2c(c(=O)[nH]c(=O)n2C)n1Cc1ccccc1Br,0,0,0,0,0,18µM
CCCc1cc(N2CCCC(C(=O)NCc3ccc4c(c3)OCO4)C2)n2ncnc2n1 (stereo not given),0,0,0,?,0,0
CC1=C(SCCC#N)S/C(=C2\SC(C)=C(SCCC#N)S2)S1,?,0,0,0,?,18µM
CCCCN=CC1=C(O)C(C(=O)OC)C(C)(C)CC1=O (stereo not given),0,0,0,-85.7,0,0
CCCC1(c2ccccc2)NC(=O)N(CC(=O)Nc2sc(-c3ccccc3)cc2C(=O)OCC)C1=O (stereo not given),0,2.82µM,?,0,0,?
COC(=O)C(C)Sc1n[nH]c(=S)s1 (stereo not given),?,0,0,0,0,25µM
Cc1ccccc1C(=O)Nc1c(C)nc(Nc2ccccc2)nc1Nc1ccccc1,-,-,0,-,-,-
CC(=O)Nc1nc2cc3c(cc2s1)OCO3,0,0,0,0,0,0
CCC(C)C(=O)Nc1nc2c(s1)C(=O)CC(C)(C)C2 (stereo not given),-,0,0,-119,0,0
CCN1CCCC1CN=Cc1c(O)n(-c2ccccc2)c(=O)c2ccccc12 (stereo not given),0,0,0,-92,0,0
CC(=O)O[C@H]1CC[C@@]2(C)C(=CC[C@@H]3[C@@H]4CC[C@H](c5cc(C(F)(F)F)n(C(C)=O)n5)[C@]4(C)CC[C@@H]32)C1,0[11.4 µM],0,-,-,0[11.4 µM],0
c1csc(-c2nn3c(Cn4nnc5ccccc54)nnc3s2)c1,0,0,0,0,0,?
CCOCCn1c(-c2ccc(OC)cc2)nc2ccccc21,0,0,0,-106,0,0
CCOc1ccccc1-c1ccc(C(=O)O)o1,0[0.0915 µM],0,-,-,0[0.00818 µM],?
SMILES,ALOX15B inhib,IMPase Li inh,IMPase inh,PNC assembly inh,ALOX12 inhib,HPGD block
CCCCN1C(=O)N(C)C2C1N(C)C(=O)N2CCCC (stereo not given),-,0,0,-100,0,0
COc1ccc(-c2[nH]nc3c2C(c2ccoc2)C(C#N)=C(N)O3)cc1 (stereo not given),-,0,0,?,0,13µM
O=[N+]([O-])c1ccc(Cl)c(/C=N/N2CCN(c3ccccc3)CC2)c1,0,0,0,0,0,0
O=C(NCc1cccs1)c1ccc(Cl)s1,0,0,0,0,0,16µM
CCOC(=O)c1sc(NC(=O)CSc2nc3ccccc3s2)c(C(=O)OCC)c1C,-,0,-,0,0,0
Cc1c(C#N)c2ccccc2n1CC(=O)N1CCc2ccccc2C1,0,0,0,0,0,0
CCOC(=O)c1ccc(-n2c(N)c(C(=O)NCc3ccco3)sc2=S)cc1,0,0,0,0,?,28.2µM
Cc1cccc(C)c1NC(=O)N1C2CCCC1CC(NC(=O)C(C)(C)C)C2 (stereo not given),0,0,0,-96,0,0
